# GLP1R cytotox = cytotoxicity counter-screen for GLP-1 receptor inverse agonists | HEK293 cAMP-luciferase reporter cells, luminescence, 24 h | Potency, µM (doses to about 38.3 µM), without a hit: top-dose activity change, negative = inhibition, actives largely listed as inhibitors | actives 0.13% (n = 410,000);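 note: loss of luciferase light is scored as toxicity; potency is the fitted concentration of half-maximal effect; % is set by controls: 0 for no effect and ±100 for the full control effect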
#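 Cells in DMEM/10% Nu serum/1% pen-strep, 1536-well format. Pre-incubated 12 h, dosed with 23 nL compound, incubated a further 24 h. Luciferase detection, 12 min at room temp, luminescence.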
# p53 reactivator = restores transcriptional activity of mutant p53; H1299 p53-A138V BP100-luciferase reporter, luminescence, 24 h; Potency, µM (titrated, usually from 92.2 µM), without a hit: at the top dose activity change, positive = activation, hits mostly activators; actives 0.063% (n = 320,000); note: potency is the fitted concentration of half-maximal effect; % of control where 0% means no effect; nearly all actives have a fitted effect of over 45% in size
#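 H1299 (p53-null), stable ts p53-A138V + BP100-Luc; 1000 cells/well, Opti-MEM/10% FBS; cpd 4 pt, 1:5; 24 h, 37 deg C, 5% CO2; detection reagent 10 min RT; luminescence.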
# LDHA block = LDHA (human) enzyme inhibition; purified LDHA, NADH/diaphorase-resazurin fluorescence; hits give low values; actives 0.15% (n = 480,000); P00338; activity change, % (values are at about 110 or 230 µM); in the data active = activity change below about -30%; inconclusive = mostly about -25% to -30%;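 note: plate controls were DMSO wells for no effect and wells without enzyme for full effect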
#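 LDH5 2 nM; NADH 0.06 mM, pyruvate 0.2 mM; 200 mM Tris pH 7.4, EDTA, Tween-20; 5 min RT. Detection: diaphorase 0.133 mg/mL + resazurin 37 µM, fluorescence ex540/em590 at 0 and 20 min; normalized to enzyme-free and DMSO wells.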
# ClpP mod = qHTS Assay for Activators of ClpP; ATP-dependent Clp protease proteolytic subunit (Bacillus subtilis (strain 168)), P80244; Potency, µM (series often up to 57.5 µM), for the others: top-dose activity change, negative = active; actives 1.9% (n = 340,000); purified B. subtilis ClpP, FRET peptide cleavage, 20 min; active = well fitted falling curve with a large enough effect; inconclusive = small, poorly fitted or top-dose-only effect; inactive = no such curve, though single readings can be large or run the other way; note: potency is the fitted concentration of half-maximal effect; the source files actives as falling curves though it sought activators and does not explain the sign; nearly all actives have a fitted effect of over 65% in size
# Target sequence (P80244 whole entry, looked up): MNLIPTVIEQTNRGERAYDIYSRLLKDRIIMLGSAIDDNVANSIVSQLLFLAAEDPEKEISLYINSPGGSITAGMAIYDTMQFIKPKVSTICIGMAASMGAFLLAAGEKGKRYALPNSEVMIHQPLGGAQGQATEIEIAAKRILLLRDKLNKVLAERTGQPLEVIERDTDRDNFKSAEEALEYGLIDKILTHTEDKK
#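 FRET quenching reversal measured ClpP activation: 10 microg/mL B. subtilis ClpP at pH 8 with the FRET-FV decapeptide, read at 430 nm after 320 nm excitation. The 20-min minus 0-min signal was scaled between DMSO/no-enzyme wells and ADEP (5.8 microM final).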
# GLP-1R agonist = activates the human GLP-1 receptor. P43220. HEK293 GLP-1R CRE-luciferase, luminescence, 4-6 h; cells express a hypersensitive GLP-1R form. AID 624172. actives 0.007% (n = 380,000). Potency, µM (doses to about 45.6 µM), for inactives: at the top dose activation, most hits filed as activators; note: potency is the fitted concentration of half-maximal effect; % of control where 0% means no effect
# Target sequence (P43220 whole entry, looked up): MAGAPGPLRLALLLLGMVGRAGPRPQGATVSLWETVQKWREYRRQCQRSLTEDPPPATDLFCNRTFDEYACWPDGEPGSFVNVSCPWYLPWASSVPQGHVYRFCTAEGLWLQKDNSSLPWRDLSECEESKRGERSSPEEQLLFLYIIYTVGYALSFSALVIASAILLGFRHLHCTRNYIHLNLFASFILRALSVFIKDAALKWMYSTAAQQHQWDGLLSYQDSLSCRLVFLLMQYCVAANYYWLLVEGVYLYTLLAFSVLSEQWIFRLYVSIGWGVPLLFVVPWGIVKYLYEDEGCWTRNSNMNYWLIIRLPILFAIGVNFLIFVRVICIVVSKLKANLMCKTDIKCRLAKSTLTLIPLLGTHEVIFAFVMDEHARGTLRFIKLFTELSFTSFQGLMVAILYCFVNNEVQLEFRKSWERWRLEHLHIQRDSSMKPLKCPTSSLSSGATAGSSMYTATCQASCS
# GLP-1R inv ag = GLP-1 receptor (human) inverse agonism; HEK293 GLP-1R CRE-luciferase, luminescence, 24 h; GLP-1R form is constitutively active; Potency, µM (top dose mostly 38.3 µM), for inactives: at the top dose activity change, negative = inhibition, usual class: inhibitors; actives 1.6% (n = 410,000); AID 624417; note: potency is the fitted concentration of half-maximal effect; % is set by controls: 0 for no effect and ±100 for the full control effect; nearly all actives have a fitted effect of over 55% in size
#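 Cells are plated, allowed 12 hours at 37 deg C, then treated with compounds for 24 hr before luciferase detection reagent is added and luminescence is read after 12 min at room temperature. The HEK293 line carries constitutively active GLP-1R with a cAMP-responsive reporter.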
# Starred values were filed as active, the others as inactive; ? = inconclusive; / = no result given. Only some compounds are listed: those with a hit (about 2.9% of all), similar ones and a draw of the others. Unless noted, calls come from the whole dose curve; as a rule, active = well fitted curve in the direction sought with a large enough effect; inconclusive = small, poorly fitted or top-dose-only effect, or another doubt; inactive = no such curve, though single readings can be large; an effect the other way counts as inactive or inconclusive.
SMILES,GLP1R cytotox,p53 reactivator,LDHA block,ClpP mod,GLP-1R agonist,GLP-1R inv ag
c1ccc(C(c2nnnn2Cc2ccco2)N2CCN(c3nc4ccccc4s3)CC2)cc1 (centres undefined),-12.2%,6.3%,2.2,-1.7%,-5.7%,7.94µM*
C/C(=N\NC(=O)Cn1nc(C)c([N+](=O)[O-])c1C)c1ccc(O)cc1,16.7%,-2.9%,-9.9,-3.0%,1.8%,12.8%
CN(C(=O)c1ccc(Br)cc1)C1CCCCC1,/,/,-1.4,/,/,/
COc1ccc(Br)cc1[C@H]1[C@@H]2C=CCC[C@@]2(C)C(=O)N1Cc1ccccc1,-15.2%,-1.3%,-1.3,-9.4%,4.9%,4.47µM*
CC(C)C[C@H](NC(=O)c1[nH]cnc1C(=O)N[C@@H](C)C(=O)OCc1ccccc1)C(=O)OC(C)(C)C,-9.2%,/,7.1,4.4%,1.5%,?
Fc1cccc(NC(=S)NCc2ccccn2)c1,10µM*,13.9%,-0.7,-3.8%,2.6%,?
CCn1c(CSc2nc3ccccc3[nH]2)nc2cc(C(=O)O)ccc21,54.9%,-0.9%,-30.0*,35.5µM*,2.5%,0.0%
O=C1c2[nH]nc(-c3ccccc3O)c2C(c2cccc(Br)c2)N1Cc1ccncc1 (centres undefined),?,/,-0.5,1.2%,/,12.6µM*
COc1ccc(C(O)(C(=O)NNc2ccc(C)cc2)c2cccs2)cc1 (centres undefined),17.9%,-3.6%,3.4,-4.6%,-4.7%,2.51µM*
CSc1nc(Cl)cc(Nc2ccc(O)cc2)n1,-4.0%,16.5%,1.6,/,21.0%,1.1%
O=C(Nc1cccc(Cl)c1)c1cc(N=Nc2ccc([N+](=O)[O-])cc2Cl)ccc1O,-4.1%,5.9%,-46.3*,-5.2%,0.3%,-44.2%
Cc1nc(NC(=O)c2ccccc2[N+](=O)[O-])sc1C(=O)N(C)C,-14.0%,-7.4%,-0.5,1.2%,12.6%,-1.3%
Cc1sc(-c2cc3ccccc3oc2=O)nc1-c1ccc(Cl)cc1,-6.2%,/,1.5,31.6µM*,/,1.9%
COc1ccccc1NC(C)=[N+](C)CCNS(=O)(=O)c1ccc(Cl)cc1,-2.3%,21.1%,-73.7*,-0.1%,0.9%,-19.2%
Cc1sc(-c2cc3c([nH]c2=O)CC(c2ccccc2)CC3=O)nc1-c1ccc(Cl)cc1 (centres undefined),?,/,-2.3,-6.5%,/,1.26µM*
O=C(NCCCN1CCCC1)Nc1cccc2ccccc12,2.0%,-13.5%,8.5,?,-6.9%,-2.4%
Clc1ccc2c(c1)-c1nnc(Br)n1-c1ccccc1S2,-6.4%,-15.3%,-5.9,-0.8%,3.3%,?
COc1ccccc1NC(=O)C(C)OC(=O)c1cc2ccccc2[nH]1 (centres undefined),-5.4%,6.1%,-1.7,-15.9%,9.1%,?
Cc1ccc(C(=O)Nc2ccc3ccccc3c2)cc1,-13.3%,-77.1%,-4.3,/,-0.2%,5.01µM*
C=CC(C)(O)CC/C=C(\C)CCC=C(C)C (centres undefined),/,/,/,/,4.3%,/
COc1ccc(-n2nc(C(=O)NCc3ccco3)c3ccccc3c2=O)cc1,-12.9%,0.9%,-7.4,22.4µM*,-3.7%,4.6%
COc1ccc(-c2nc(NC(=O)c3[nH]c(C)c(C(C)=O)c3C)sc2C)cc1,-1.6%,1.8%,-4.8,/,6.7%,12.6µM*
COc1ccc(-c2oc3ccc(-c4cc(OC)c(OC)c(OC)c4)cc3c2-c2ccc(OC)nc2)cc1,0.7%,9.6%,-2.5,4.1%,-0.9%,?
Cc1cc2nn(-c3cccc4ccccc34)nc2cc1NC(=O)c1cccs1,-6.6%,1.6%,-0.4,14.1µM*,-9.9%,?
O=c1cc(-c2ccccc2)[nH][nH]1,26.0%,-4.4%,-1.8,-21.9%,-1.8%,9.1%
SMILES,GLP1R cytotox,p53 reactivator,LDHA block,ClpP mod,GLP-1R agonist,GLP-1R inv ag
CCCSc1cc(N2CCOCC2)nc(-c2ccccc2Cl)n1,-13.4%,5.9%,0.1,-0.1%,8.3%,10µM*
CCOC(=O)c1cc(-c2ccc(F)cc2)n(CCC(=O)Nc2ccccc2OC)c1C,-2.9%,/,-5.2,-4.3%,/,10µM*
N#C/C(=C\c1ccc(OCc2ccc(C(=O)O)cc2)cc1)C(=O)NCc1ccccc1,0.0%,/,-1.4,/,-4.6%,17.3%
COc1ccc(N2C(=O)C(Cl)=C(Nc3ccccc3O)C2=O)cc1,31.2%,?,6.5,31.6µM*,-4.3%,-19.9%
Nn1cnc2scc(-c3cccs3)c2c1=O,0.2%,-2.3%,-19.7,/,13.2%,16.0%
Cn1c(Sc2ccc(Cl)cc2)c(C=O)c2ccccc21,?,-12.9%,0.2,1.6%,-35.2%,3.16µM*
Cc1ccc(NC(=O)c2c(-c3c(F)cccc3Cl)noc2C)cc1F,-5.6%,-5.8%,-1.6,0.3%,4.0%,3.98µM*
C[C@H](CO)N1C[C@H](C)[C@H](CN(C)C(=O)Nc2ccc(F)cc2)Oc2c(NC(=O)c3ccc(-c4nccs4)cc3)cccc2C1=O,7.4%,-3.3%,-0.5,-2.6%,-1.0%,-5.0%
O=C(CSc1nnc(CNC(=O)c2ccco2)o1)Nc1ccc(Br)cc1,-6.9%,5.7%,-4.9,0.7%,-7.5%,21.6%
COCC(=O)n1nc(-c2ccccc2)nc1NCc1ccccc1,-12.3%,-7.8%,-11.6,/,14.2%,10.6%
COc1ccc(CN2CCN(C(c3ccc(F)cc3)c3ccc(F)cc3)CC2)c(OC)c1OC,?,/,-3.3,0.5%,-5.4%,10µM*
Cc1cc2nn(-c3ccc(F)cc3)nc2cc1NC(=O)c1cccc2ccccc12,-1.2%,/,-1.4,7.6%,-2.8%,4.5%
COc1ccc(OCCCC(=O)OC(C)C(=O)Nc2cccc(C(C)=O)c2)cc1 (centres undefined),1.3%,7.2%,-2.6,-3.8%,-2.2%,-9.9%
Cc1ccc(NC(=O)CN2C(=O)c3ccccc3C2=O)cc1,-6.2%,10.6%,-8.1,28.2µM*,1.7%,-14.8%
Cc1ccc(NC(=O)C2(c3ccccc3)CCCC2)nc1,-7.5%,/,-0.6,0.0%,0.2%,3.55µM*
O=C(Nc1cccc(Br)c1)c1ccc(CN2CCc3ccccc3C2)cc1,-15.1%,13.9%,-11.3,-17.7%,1.3%,2.24µM*
CCOC(=O)c1c(-c2ccccc2)oc2ccc(OC(C)C(=O)O)cc12 (centres undefined),7.3%,0.7%,-8.4,/,4.7%,16.2%
CCOc1cc(C)c(S(=O)(=O)Nc2ccc(Cl)cn2)cc1C,20.5%,-1.5%,-1.3,-6.3%,-0.4%,0.0%
